Source: PubChem (National Center for Advancing Translational Sciences (NCATS))
An excerpt weighted towards active compounds, which were near 11% of everything screened.
G9a inh – qHTS Assay for Inhibitors of Histone Lysine Methyltransferase G9a; G9a H3K9 monomethylation, AlphaScreen, 2 h; Potency, µM (top dose mostly 102 µM), for inactives: at the highest dose activity, negative = inhibition, usual class: inhibitors; AID 504332, 2011; 8.8% of 350,000 active; also: % is scaled to controls: 0 for no effect and ±100 for the full control effect; nearly all actives have a fitted effect of over 75% in size
Target sequence (Q96KQ7 913-1193 limits assumed): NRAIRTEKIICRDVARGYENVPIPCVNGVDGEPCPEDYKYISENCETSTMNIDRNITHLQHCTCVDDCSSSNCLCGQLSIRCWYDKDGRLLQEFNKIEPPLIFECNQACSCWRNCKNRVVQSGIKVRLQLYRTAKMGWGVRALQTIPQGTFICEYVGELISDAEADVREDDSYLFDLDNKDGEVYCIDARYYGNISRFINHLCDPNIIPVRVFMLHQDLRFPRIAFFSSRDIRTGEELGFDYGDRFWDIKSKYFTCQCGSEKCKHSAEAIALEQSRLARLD
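Methyltransferase reactions run at room temperature for 2 h (20 nM enzyme, 500 nM biotin-H3K9 peptide, 20 uM SAM) after a 15 min compound preincubation; product detected by AlphaScreen beads and anti-H3K9me1 antibody.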
L3MBTL1 inh – qHTS Assay for the Inhibitors of L3MBTL1. 0.66% of 230,000 active. Lethal(3)malignant brain tumor-like protein 1 (Homo sapiens), Q9Y468. Potency, µM (series often up to 57.1 µM), for the others: top-dose activity, negative = inhibition, usual class: inhibitors. AlphaScreen L3MBTL1–H3K9me1 peptide binding. AID 485360, 2010; also: % is scaled to controls: 0 for no effect and ±100 for the full control effect; nearly all actives have a fitted effect of over 60% in size
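Displacement of a biotinylated histone H3(1-15) peptide monomethylated at Lys9 (75 nM) from L3MBTL1 (50 nM) was measured by AlphaScreen after a 30 min room-temperature compound incubation; cefsulodin titration served as intraplate control.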
HP1b chromo inh – HTS for Inhibitors of HP1-beta Chromodomain Interactions with Methylated Histone Tails; 0.56% of 390,000 active; Chromobox protein homolog 1 (Homo sapiens), P83916; Potency, µM (highest dose often 114 µM), inactives show at the top dose activity change, negative = inhibition, hits mostly inhibitors; AlphaScreen HP1-beta / biotin-H3K9me3 peptide binding; AID 540317, 2011; also: nearly all actives have a fitted effect of over 70% in size
Target sequence (P83916 whole entry, looked up): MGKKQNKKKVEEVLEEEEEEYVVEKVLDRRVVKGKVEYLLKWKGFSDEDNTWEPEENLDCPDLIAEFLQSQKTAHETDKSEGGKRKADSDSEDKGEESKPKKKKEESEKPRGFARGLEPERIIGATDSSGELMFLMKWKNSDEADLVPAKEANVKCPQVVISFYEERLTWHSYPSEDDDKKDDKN
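AlphaScreen: HP1-beta (50 nM) preformed 30 min with biotin-H3(1-18)K9me3 peptide (50 nM) in PBS pH 7.4, 0.01% Tween-20. Compound added for 30 min at RT, then streptavidin donor/nickel chelate acceptor beads (10 ug/mL) for 30 min.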
BAZ2B inh – qHTS Assay for Inhibitors of BAZ2B | Bromodomain adjacent to zinc finger domain protein 2B (Homo sapiens), Q9UIF8 | AlphaScreen BAZ2B-H3K14Ac peptide displacement | Potency, µM (top dose mostly 114 µM), for the others: at the highest dose activity change, negative = inhibition, usual class: inhibitors | 4.4% of 360,000 active | AID 504333, 2011; also: % is scaled to controls: 0 for no effect and ±100 for the full control effect; nearly all actives have a fitted effect of over 60% in size
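AlphaScreen displacement of biotin-H3(5-23)K14Ac peptide (50 nM final) from BAZ2B (50 nM final) in PBS pH 7.4, 0.01% Tween-20; complex preformed 30 min RT, then compounds (top 110 uM) 30 min RT, beads 20 min dark.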
JMJD2A Tudor inh – qHTS Assay for Inhibitors of JMJD2A-Tudor Domain; 4.4% of 390,000 active; AID 504339, 2011; Potency, µM (highest dose often 114 µM), for the others: at the top dose activity change, negative = inhibition, hits mostly inhibitors; AlphaScreen JMJD2A-Tudor / H3K4me3 peptide binding; Lysine-specific demethylase 4A (Homo sapiens), O75164; also: % is scaled to controls: 0 for no effect and ±100 for the full control effect; nearly all actives have a fitted effect of over 50% in size
An asterisk follows results filed as active; ? = inconclusive; / = no result given; [ ] = remark or other dose. Calls follow the shape of the dose curve; as a rule, active = well fitted inhibition curve with a large enough effect; inconclusive = small, poorly fitted or top-dose-only effect; inactive = no such curve, though single readings can be large or run the other way. Potency is read from the fitted curve at half-maximal effect.

SMILES | G9a inh | L3MBTL1 inh | HP1b chromo inh | BAZ2B inh | JMJD2A Tudor inh
O=C(Nc1cccc(F)c1)c1ccc(-c2ccccc2Cl)o1 | 56.2µM* | -7.9% | 50.4% | ? | 17.3%
C/C(=N\NC(=O)Cc1cccn1C)c1ccc2ccccc2c1 | 70.8µM* | / | -1.9% | ? | ?
Cc1ccc(-c2nc(Nc3cccc(O)c3)c3ccccc3n2)cc1 | 18.0% | / | 19.3% | ? | -18.1%
COc1ccc(CN(C)C(=O)c2ccc(NS(=O)(=O)c3ccc(F)cc3)cc2)c(OC)c1OC | 16.5% | / | 9.6% | -34.8% | -16.0%
COc1ccc(NC(=O)CSc2nc(-c3ccccc3)nc3cc(=O)[nH]n23)cc1 | 17.0%[59 µM] | / | 32.8% | -36.8% | -23.1%
COC(=O)C1=C(C)OC(N)=C(C#N)C1c1cc2cc(C)ccc2nc1Cl (centres undefined) | 39.8µM* | 3.8% | 39.1% | -33.1% | -4.0%
c1ccc2c(c1)CCN(c1nc3ccccc3n3cnnc13)C2 | 50.1µM* | / | 6.4% | -1.5% | ?
Cc1ccc(-c2csc(N=C(N)N)n2)cc1 | ? | -25.0% | 3.4% | ? | -31.4%
Cc1ccc(NC(=O)Cn2ncc3c4ccccc4n(Cc4ccccc4)c3c2=O)cc1Cl | 7.4%[59 µM] | / | 27.6% | -8.1% | -4.7%
Cc1ccccc1OCc1nnc(SCC(=O)O)n1-c1ccccc1 | 8.6%[0.501 µM] | 9.3%[2.29 µM] | 24.2% | -26.7% | -11.2%
COc1ccccc1CN(C)CC(=O)Nc1cccc2ccccc12 | 50.1µM* | / | 18.8% | 1.6% | -4.9%
COCCNC(=O)c1ccc(N2CC3CC(C2)c2cccc(=O)n2C3)c(NC(=O)c2ccc(F)cc2)c1 (centres undefined) | / | / | 6.8% | -12.9% | -10.3%
O=C(Nc1cccc(S(=O)(=O)N2CCOCC2)c1)c1ccccn1 | 25.1µM* | / | 22.4% | ? | -16.8%
Cc1ccc(-c2cnc(NCc3cc4c(cc3[N+](=O)[O-])OCO4)n2C)cc1C | -0.1% | -8.3% | ? | -14.4% | 31.6µM*
CC(=O)c1ccc(NC(=O)CCS(=O)(=O)c2ccc3c(c2)n(C)c(=O)c(=O)n3C)cc1 | ? | -11.7% | -18.0% | 79.4µM* | 79.4µM*
Cc1cc(N2C(=O)C(O)=C(C(=O)c3ccco3)C2c2ccc([N+](=O)[O-])cc2)no1 (centres undefined) | 89.1µM* | / | 3.0% | ? | -14.4%
Cc1ccc(S(=O)(=O)NC(C(=O)Oc2ccc3ccc(=O)oc3c2)c2ccccc2)cc1 (centres undefined) | 7.94µM* | 9.3% | 37.3% | 1.0% | -11.6%
O=C(CN1C(=O)c2ccccc2S1(=O)=O)Nc1cc(S(=O)(=O)N2CCOCC2)ccc1N1CCOCC1 | / | / | 33.6% | / | -10.6%
CCC(=Nc1ccc(N)cc1)C1=C(O)C(C(=O)OC)C(C)(C)CC1=O (centres undefined) | 50.1µM* | 28.2µM* | -12.7% | ? | -35.4%
CCNc1ncc2nc(-c3cn(C)c4ccccc34)c(=O)n(-c3ccccc3)c2n1 | -1.8%[0.501 µM] | / | / | / | /
CCc1ccc(OC(=O)CSc2nnc(-c3ccc4c(c3)OCO4)o2)cc1 | -29.1%[59 µM] | / | 29.7% | -1.2% | -1.3%
Cn1c(=S)c2[nH]c(SCC3CCCO3)nc2n(C)c1=O (centres undefined) | / | / | ? | / | 4.47µM*
CC1CCc2c(sc(NC(=O)Cc3ccccc3)c2C(=O)Nc2ccc(Cl)cc2)C1 (centres undefined) | -0.6%[59 µM] | / | 42.7% | 2.8% | -10.1%
O=C(O)Cn1ccc2ccccc21 | 23.0%[12.7 µM] | / | 32.5% | -14.9% | -16.4%
COc1ccc(CCN2CC(C(=O)NCCc3ccc(F)cc3)CCC2=O)cc1 (centres undefined) | 21.4% | / | 27.2% | -3.9% | -13.8%
SMILES | G9a inh | L3MBTL1 inh | HP1b chromo inh | BAZ2B inh | JMJD2A Tudor inh
CCCCN(CC)C(=O)CSc1nc2n[nH]c(C)c2c(=N)n1-c1ccc(CC)cc1 | 5.3%[59 µM] | / | -3.2% | -9.6% | -31.4%
CCN=C1S/C(=C/c2ccc(-c3ccc(F)cc3)o2)C(=O)N1CC | 35.5µM* | / | 35.6% | -32.5% | 28.5%
COc1ccc(C=C2NC(=S)NC2=O)cc1 | / | / | -6.1% | / | -30.3%
CCC(=O)Nc1nc2nc(-c3ccccc3)cc(=O)n2[nH]1 | 44.7µM* | / | -9.6% | -29.1% | ?
COC(=O)Cc1nnc(SCC(=O)Nc2ccccc2)c2ccccc12 | -20.6% | / | 60.8% | -23.5% | 11.3%
O=[S+]([O-])([O-])c1ccc2c(c1)cc([S+](=O)([O-])[O-])c1nn(-c3ccc(/C=C/c4ccc(-n5nc6c([S+](=O)([O-])[O-])cc7cc([S+](=O)([O-])[O-])ccc7c6n5)cc4[S+](=O)([O-])[O-])c([S+](=O)([O-])[O-])c3)nc12 | / | / | -22.5% | / | 56.2µM*
Cc1ccccc1NC(=O)c1sc2nc(-c3ccncc3)ccc2c1N | -5.2%[59 µM] | / | 17.3% | 0.2% | 1.0%
CCN=C1S/C(=C\c2ccc(Sc3ccc(Cl)cc3)o2)C(=O)N1CC | 148.3% | 6.2% | 162.7% | 26.6% | 46.3%
CCOC(=O)C1CCN(S(=O)(=O)c2ccc(Cl)cc2)CC1 | -4.5% | / | 11.1% | -3.6% | 0.7%
O=C(NCC(c1ccco1)N1CCCCC1)c1ccc2c(c1)S(=O)(=O)c1ccccc1C2=O (centres undefined) | 39.8µM* | / | 6.0% | ? | ?
CC(O)c1cccc(N=Cc2ccc3ccccc3c2O)c1 (centres undefined) | 1.78µM* | -0.8% | 0.3% | ? | ?
C/C=C/C=C/C(=O)[C@@H]1[C@@H]([C@]2(C)OC(=O)C(C)=C2O)[C@H]2/C(=C(O)/C=C/C=C/C)C(=O)[C@]1(C)C(=O)C2(C)O (some centres undefined) | ? | / | -21.1% | 79.4µM* | 44.7µM*
COc1ccc(NC(=O)c2c(NCc3cccc(F)c3)sc3c2CCC3)c(OC)c1 | ? | / | 29.0% | -23.2% | -29.8%
CCC(=O)N1CCc2cc(CNS(=O)(=O)c3ccccc3F)ccc21 | 1.7%[59 µM] | / | 28.2%[57 µM] | 6.4% | 8.8%
Cc1ccc(-c2nc(CS(=O)(=O)CC(=O)N3CCN(c4ccccc4)CC3)c(C)o2)cc1 | -38.0%[59 µM] | / | 2.6% | 56.2µM* | ?
COc1ccc(S(=O)(=O)N2CCOC2CNC(=O)C(=O)NCCCn2ccnc2)cc1OC (centres undefined) | 14.2% | -28.8% | 63.3% | 22.4µM* | -21.1%
O=C(NC(=S)Nc1ccc(S(=O)(=O)Nc2nccs2)cc1)c1cccnc1 | 44.7µM* | 4.2% | -18.0% | ? | -16.6%
CCOC(=O)CC(=O)CSc1ccc2nnc(-c3cccc(F)c3)n2n1 | -30.1% | -0.8% | 11.5% | -3.4% | -1.3%
Cc1cccc(NC(=O)c2oc3ccc(S(=O)(=O)N4CCC5(CC4)OCCO5)cc3c2C)c1C | ? | / | 16.9% | 0.6% | -15.0%
CCc1cccc(C)c1NC(=O)c1ccc2c(c1)CCN2S(=O)(=O)c1ccc(Cl)cc1 | -1.3%[59 µM] | / | 14.3% | 0.4% | -19.8%
COc1cc2c(cc1OC)CN(C(=O)/C=C/c1ccc([N+](=O)[O-])cc1)CC2 | 50.1µM* | / | 0.1% | ? | -28.7%
FC(F)Oc1ccc(/C=N/N2CCCCC2)c(OC(F)F)c1 | 56.2µM* | -17.8% | / | ? | /
CC(C)(C)OC(=O)N1CCC(c2cc(=O)n3[nH]cc(C(=O)NC4CCCC4)c3n2)CC1 | 56.2µM* | / | 40.6% | -1.0% | -16.6%
Nc1ccc2oc(Cc3ccc(Cl)cc3)nc2c1 | 12.6µM* | / | -19.3% | -36.8% | ?
O=C(NC1c2ccccc2-c2ccccc21)c1ccco1 | 8.5% | 4.0% | -14.4% | 8.7% | 56.2µM*
Fc1ccc(COc2ccc(Br)cc2CNCC2CCCO2)cc1 (centres undefined) | 50.1µM* | 11.2% | 44.0% | -7.2% | -6.3%
